VP16 counter: inhibits Gal4-VP16 luciferase reporter, ROR gamma counter-screen. Drosophila S2 Gal4-VP16 UAS-luciferase, luminescence, 20 h. Potency, µM (doses to about 53.6 µM), inactives show at the top dose activity, negative = inhibition, usual class: inhibitors. 3.5% of 310,000 active. AID 2546;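 note: Gal4-VP16 expression switched on by copper sulfate through the metallothionein promoter; % is set by controls: 0 for no effect and ±100 for the full control effect; nearly all actives have a fitted effect of over 50% in size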
PINK1 expr mod: changes PINK1 expression; PINK1 immunofluorescence, high-content cytometry, 24 h; Potency, µM (titrated, usually from 76.6 µM), for inactives: at the top dose activation (PINK1 increase), most hits filed as activators; 0.2% of 410,000 active; AID 624263; active = well fitted activation curve with a large enough effect; inconclusive = small, poorly fitted or top-dose-only effect; cell line not stated here; note: % of control where 0% means no effect; nearly all actives have a fitted effect of over 65% in size
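PINK1 protein, normally rapidly degraded, was detected by immunofluorescence after 24 hour compound treatment of a stable cell line. Titration data (5 concentrations) came from laser-scanning cytometry, with CCCP-treated wells as controls.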
ClpP mod: qHTS Assay for Activators of ClpP; 1.9% of 340,000 active; AID 651965, 2013; ATP-dependent Clp protease proteolytic subunit (Bacillus subtilis (strain 168)), P80244; purified B. subtilis ClpP, FRET peptide cleavage, 20 min; Potency, µM (top dose mostly 57.5 µM), without a hit: at the top dose activity change, negative = active; active = well fitted falling curve with a large enough effect; inconclusive = small, poorly fitted or top-dose-only effect; inactive = no such curve, though single readings can be large or run the other way; note: the source files actives as falling curves though it sought activators and does not explain the sign; nearly all actives have a fitted effect of over 65% in size
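FRET quenching reversal measured ClpP activation: 10 microg/mL B. subtilis ClpP at pH 8 with the FRET-FV decapeptide, read at 430 nm after 320 nm excitation. The 20-min minus 0-min signal was scaled between DMSO/no-enzyme wells and ADEP (5.8 microM final).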
Sfp inh: inhibitors of Bacillus subtilis Sfp phosphopantetheinyl transferase. Q9F4F7. Biochemical Sfp PPTase activity, qHTS. Potency, µM, for inactives: largest response in the series, negative = inhibition, hits mostly inhibitors. 3.5% of 310,000 active;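 note: the enzyme is Sfp with the accession as filed and its product quenches rhodamine fluorescence; 0% = enzyme reaction without inhibitor and -100% = no enzyme wells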
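With Hepes-Na pH 7.6 buffer containing 10 mM MgCl2, Sfp (15 nM) modified BHQ-2-YbbR (12.5 uM) using rhodamine-CoA (5 uM). Two reads 30 minutes apart at 525/598 nm yielded each well's rate.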
Epigenetic derep: derepresses silenced GFP reporter in murine cells; 0.2% of 280,000 active; Potency, µM (series often up to 53.9 µM), without a hit: top-dose GFP activation, most hits filed as activators; murine LDR cells, GFP reporter derepression, 30 h; note: % of control where 0% means no effect; nearly all actives have a fitted effect of over 60% in size
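In this reporter-derepression format, murine cells bearing a silenced integrated CMV-GFP locus incubate with test compound (30 h, 37 C), then are washed and imaged; fluorescent objects of 20–120 um count as induced cells.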
RORgamma inh: inhibitors of mouse ROR gamma transcriptional activity | Drosophila S2 Gal4-RORgamma UAS-luciferase reporter, 20 h | Potency, µM (doses to about 53.6 µM), inactives show at the top dose activity change, negative = inhibition, actives largely listed as inhibitors | 5.4% of 310,000 active | AID 2551; note: % is set by controls: 0 for no effect and ±100 for the full control effect; nearly all actives have a fitted effect of over 60% in size
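Drosophila Schneider cells stably carrying a metallothionein-driven Gal4 DBD–ROR gamma fusion and a UAS-Photinus luciferase reporter were exposed to compound for 1 hr, then induced with copper sulfate (700 uM final) for 20 hr at ambient temperature before luminescence reading.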
The depositor's hits bear a star; ? = inconclusive; / = no result given; ! = not active in a repeat; [ ] = another dose, or the depositor's remark. A selection: hits, their analogues and other compounds. The true share with any hit is near 8.1%. Unless noted, calls come from the whole dose curve; as a rule, active = well fitted curve in the direction sought with a large enough effect; inconclusive = small, poorly fitted or top-dose-only effect, or another doubt; inactive = no such curve, though single readings can be large; an effect the other way counts as inactive or inconclusive. Potency is the fitted concentration of half-maximal effect.

SMILES	VP16 counter	PINK1 expr mod	ClpP mod	Sfp inh	Epigenetic derep	RORgamma inh
Cn1c(O)c(C(=Nc2ccccc2)SCc2ccccc2Cl)c(=O)n(C)c1=O	-5%	9%	-5%	40µM*	-2%	?
CC1Cc2ccccc2CN1 (stereo unspecified)	/	/	-2%	/	/	/
C[C@H](NC(=O)[C@@H](N)Cc1ccc(O)cc1)C(=O)N[C@@H](Cc1ccccc1)C(=O)NCC(=O)N[C@@H](Cc1ccc(O)cc1)C(=O)N1CCC[C@H]1C(=O)N[C@@H](CO)C(N)=O	/	/	/	21%	0%	/
COc1ccc(C=C2C(=O)NC(=S)NC2=O)cc1OC	/	2%	/	/	/	/
O=C1NC(=O)[C@]2(Cc3ccccc3N3CCN(c4ccccc4)CC32)C(=O)N1Cc1ccccc1 (stereo partly specified)	4%	0%	-1%	-20%	-1%	22%
O=C1CC(N2CC=C(c3ccc(F)cc3)CC2)C(=O)N1c1ccc(F)cc1 (stereo unspecified)	4%	-2%	-5%	3%	9%	4%
FC(F)(F)c1ccc(CNCCc2ccc3c(c2)OCO3)cc1	8%	17%	1%	79µM*	/	0%
CN(CCc1ccc(Cl)c(Cl)c1)[C@@H]1CCCC[C@@H]1N1CCCC1	/	/	/	16%	0%	/
C=C(C)[C@]12C[C@@H](C)[C@@]34O[C@](Cc5ccccc5)(O[C@@H]1[C@@H]3C=C(COC(=O)Cc1ccc(O)c(OC)c1)C[C@]1(O)C(=O)C(C)=C[C@@H]41)O2	?	/	/	22%	3%	4%
COc1ccc(C2SCC(=O)Nc3c2c(C)nn3-c2ccccc2)cc1 (stereo unspecified)	-5%	3%	0%	3%	2%	40%
CN1CCCC1c1ccc(=O)[nH]c1 (stereo unspecified)	/	-3%	32µM*	/	/	/
Cc1nnc(N2CCC(C(=O)NCc3ccc(N(C)C)cc3)CC2)c2nn(-c3ccccc3)c(C)c12	/	4%	?	/	2%	/
Cc1cc(/C=C/c2cccc3sc(C)[n+](CCCCI)c23)ccc1N(CCCl)CCCl	/	3%	2%	/	/	/
COc1cccc(N2C(=O)NC(=O)/C(=C/c3ccc([N+](=O)[O-])s3)C2=O)c1	-5%	1%	/	25µM*	0%	7%
CCCCn1c(N)c(C(=O)OCC2CCCO2)c2nc3ccccc3nc21 (stereo unspecified)	-23%	?	?	-10%	1%	-10%
CCC(=NCc1cc(OC)cc(OC)c1)c1c(O)n(C)c(=O)n(C)c1=O	?	2%[38.3 µM]	1%	50µM*	0%	-14%
CC(C)c1ccc(N2C(=O)NC(=O)/C(=C\C=C\c3ccco3)C2=O)cc1	4.5µM*	4%	/	-18%	?	?
O=C1NC(=O)C(=Cc2ccc(Cl)cc2)C(=O)N1	/	/	-2%	/	/	/
COc1ccc(CN2C(=O)NC(=O)/C(=C\c3cc(OC)c(OC)c(OC)c3)C2=O)cc1	-14%	-1%	/	-9%	1%	33%
O=C(Cc1ccccc1)N1CCN(Cc2cccc(Br)c2)CC1	-5%	0%	0%	50µM*	-6%	23%
COCCCNC(=O)c1c(NC(=O)c2ccccc2)n(Cc2ccccc2)c2nc3ccccc3nc12	/	10%	32µM*	/	/	/
Oc1ccc2c(c1)[C@@]13CCCCC1[C@@H](C2)N(CC1CCC1)CC3 (stereo partly specified)	5%	/	/	7%	/	21%
CCCCNC(=O)c1c(N)n(Cc2ccc3c(c2)OCO3)c2nc3ccccc3nc12	?	3%[38.3 µM]	10µM*	11%	?	-14%
COC(=O)C1=Nc2ccccc2/C1=C\c1c(O)n(-c2ccc(OC)cc2)c(=O)[nH]c1=O	-1%	?	13%	50µM*	-1%	14%
COC(=O)c1ccc(N=C(c2ccccc2)c2c(O)n(C)c(=O)n(C)c2=O)cc1	0%	1%	-3%	?	0%	5%
SMILES	VP16 counter	PINK1 expr mod	ClpP mod	Sfp inh	Epigenetic derep	RORgamma inh
Cc1cc(OCC(=O)N[C@@H](Cc2ccccc2)C(=O)O)c2c3c(c(=O)oc2c1)CCCC3	-1%	1%	5%	11%	/	-4%
CCN(CC)c1ccc(/C=C2\C(=O)NC(=S)N(c3ccc(OC)cc3OC)C2=O)o1	/	0%	-1%	/	/	/
COc1cc(C=C2C(=O)NC(=O)NC2=O)ccc1OCc1ccc([N+](=O)[O-])cc1	0%	-2%	/	32µM*	0%	4%
NC(=O)c1ccsc1NC(=O)COC(=O)Cc1ccccc1	/	-1%	-4%	/	/	/
CC1=NCCc2c1[nH]c1cc(O)ccc21	-4%	?	6%	79µM*!	-1%	-24%
CCC1(CC)C(=N)N(C)C(=O)NC1=O	-2%	-2%	16µM*	-17%	0%	2%
c1ccc(N2CCCC3(CCNCC3)C2)nc1	6%	-1%	/	-2%	/	19%
CN1C(=O)/C(=C/c2cccn2-c2ccc3ccccc3c2)C(=O)NC1=S	-88%	6%	-3%	56µM*	9%	13µM*
CN(C(=O)Cc1ccc(Cl)c(Cl)c1)[C@H](CN1CCCC1)c1ccccc1	2%	/	/	-2%	0%	-24%
O=C(Cl)c1ccccc1F	4%	/	/	/	/	-11%
Cc1ccc(N/N=C/C=C/c2ccco2)cc1	/	6%	13µM*	/	/	/
c1ccc(CCNCc2ccccc2)cc1	-5%	-4%	-6%	-5%	-1%	2%
CN(C)C(=O)Cl	26%	/	/	/	/	-16%
CC(C)c1ccc(N2C(=O)NC(=O)/C(=C\c3cnc(-c4ccccc4)nc3)C2=O)cc1	-2%	1%	-1%	45µM*	2%	1%
[O-][Br+2]([O-])O	-13%	/	/	/	/	-4%

Screens deposited in PubChem by National Center for Advancing Translational Sciences (NCATS).
